The target of test [1] is T1, 3-phosphoinositide-dependent protein kinase 1 (Homo sapiens) (UniProt O15530).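 Further: values are mean inhibition of PDK1.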
T1 sequence (whole entry): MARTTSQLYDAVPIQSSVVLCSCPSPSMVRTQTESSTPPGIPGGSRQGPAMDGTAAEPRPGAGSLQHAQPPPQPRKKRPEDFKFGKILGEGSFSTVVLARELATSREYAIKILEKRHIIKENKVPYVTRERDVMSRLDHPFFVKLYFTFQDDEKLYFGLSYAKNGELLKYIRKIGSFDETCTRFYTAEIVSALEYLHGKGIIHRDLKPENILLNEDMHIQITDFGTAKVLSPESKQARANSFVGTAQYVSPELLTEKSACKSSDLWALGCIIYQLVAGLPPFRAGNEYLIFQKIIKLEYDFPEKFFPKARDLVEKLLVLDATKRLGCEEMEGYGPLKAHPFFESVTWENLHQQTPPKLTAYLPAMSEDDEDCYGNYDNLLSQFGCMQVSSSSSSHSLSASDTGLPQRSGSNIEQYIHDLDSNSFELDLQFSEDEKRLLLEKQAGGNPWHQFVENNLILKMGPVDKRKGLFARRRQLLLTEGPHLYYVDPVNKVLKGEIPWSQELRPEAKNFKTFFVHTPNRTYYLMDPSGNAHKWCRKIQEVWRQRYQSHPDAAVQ
Particulars: at 0.1 µM.

Test [2] deals with cAMP-dependent protein kinase catalytic subunit alpha (Homo sapiens) (UniProt P17612). Particulars: at 0.1 µM.
Test [3] shares this target. Particulars: at 1 µM.
Test [4] deals with Protein kinase C alpha type (Homo sapiens) (UniProt P17252). Particulars: at 0.1 µM.
The target is the same in test [5]. Particulars: at 1 µM.
Test [6] has as its target Protein kinase C beta type (Homo sapiens) (UniProt P05771). Particulars: at 0.1 µM.
The target is the same in test [7]. Particulars: at 1 µM.
Test [8] concerns the target Protein kinase C eta type (Homo sapiens) (UniProt P24723). Particulars: at 0.1 µM.
Test [9] has the same target. Particulars: at 1 µM.
For test [10], the target named is Protein kinase C gamma type (Homo sapiens) (UniProt P05129). Particulars: at 0.1 µM.
For test [11] the target is unchanged. Particulars: at 1 µM.
The target in test [12] is T2, Protein kinase C iota type (Homo sapiens) (UniProt P41743).
T2 sequence (whole entry): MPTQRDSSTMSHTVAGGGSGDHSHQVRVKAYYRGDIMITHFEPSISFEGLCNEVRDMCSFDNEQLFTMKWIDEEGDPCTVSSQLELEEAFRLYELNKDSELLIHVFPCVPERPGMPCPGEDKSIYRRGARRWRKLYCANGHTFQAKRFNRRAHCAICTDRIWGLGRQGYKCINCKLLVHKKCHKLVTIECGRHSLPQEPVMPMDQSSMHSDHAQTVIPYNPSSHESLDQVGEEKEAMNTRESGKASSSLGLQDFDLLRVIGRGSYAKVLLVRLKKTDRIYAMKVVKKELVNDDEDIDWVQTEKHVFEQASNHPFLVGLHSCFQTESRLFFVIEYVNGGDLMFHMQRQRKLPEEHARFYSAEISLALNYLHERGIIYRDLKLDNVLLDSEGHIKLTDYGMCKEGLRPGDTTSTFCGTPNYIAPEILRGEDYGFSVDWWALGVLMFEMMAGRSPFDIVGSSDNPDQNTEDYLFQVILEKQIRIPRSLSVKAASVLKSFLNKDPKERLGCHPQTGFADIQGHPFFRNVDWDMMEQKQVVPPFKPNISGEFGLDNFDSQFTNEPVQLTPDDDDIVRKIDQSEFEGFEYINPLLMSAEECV
Particulars: at 0.1 µM.

Test [13] addresses T2, Protein kinase C iota type (Homo sapiens). Particulars: at 1 µM.
The target in test [14] is Protein kinase C theta type (Homo sapiens) (UniProt Q04759). Particulars: at 0.1 µM.
Test [15] has the same target. Particulars: at 1 µM.
In test [16] the target is Protein kinase C beta type (Homo sapiens) (UniProt P05771). Particulars: at 0.1 µM. This is another data set of the same source.
Test [17] has the same target. Particulars: at 1 µM. This is another data set of the same source.
Test [18] deals with T3, Serine/threonine-protein kinase D1 (Homo sapiens) (UniProt Q15139).
T3 sequence (whole entry): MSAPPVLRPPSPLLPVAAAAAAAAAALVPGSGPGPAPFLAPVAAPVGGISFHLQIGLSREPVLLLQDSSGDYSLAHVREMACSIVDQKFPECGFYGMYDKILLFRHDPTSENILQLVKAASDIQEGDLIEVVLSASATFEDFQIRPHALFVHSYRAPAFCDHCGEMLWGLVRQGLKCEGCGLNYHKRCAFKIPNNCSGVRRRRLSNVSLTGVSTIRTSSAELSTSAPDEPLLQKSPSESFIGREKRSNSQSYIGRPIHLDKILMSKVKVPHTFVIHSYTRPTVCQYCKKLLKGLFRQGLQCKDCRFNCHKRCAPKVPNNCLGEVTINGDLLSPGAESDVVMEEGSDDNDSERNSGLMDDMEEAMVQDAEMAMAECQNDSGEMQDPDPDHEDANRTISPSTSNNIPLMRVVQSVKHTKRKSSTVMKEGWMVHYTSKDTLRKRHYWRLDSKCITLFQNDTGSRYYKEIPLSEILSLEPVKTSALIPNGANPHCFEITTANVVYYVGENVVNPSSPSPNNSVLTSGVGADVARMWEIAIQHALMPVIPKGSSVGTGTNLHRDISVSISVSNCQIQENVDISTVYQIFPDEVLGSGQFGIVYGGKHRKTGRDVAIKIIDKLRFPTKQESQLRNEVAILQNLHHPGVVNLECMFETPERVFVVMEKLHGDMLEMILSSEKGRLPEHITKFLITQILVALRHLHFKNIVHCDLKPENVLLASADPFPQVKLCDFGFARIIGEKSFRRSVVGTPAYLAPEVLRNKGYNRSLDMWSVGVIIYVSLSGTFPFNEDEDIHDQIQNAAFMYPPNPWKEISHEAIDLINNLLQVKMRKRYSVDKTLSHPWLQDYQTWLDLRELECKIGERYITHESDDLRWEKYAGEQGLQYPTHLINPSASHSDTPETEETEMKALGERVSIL
Particulars: at 0.1 µM.

The target in test [19] is T3, Serine/threonine-protein kinase D1 (Homo sapiens). Particulars: at 1 µM.
The target of test [20] is T4, Serine/threonine-protein kinase D2 (Homo sapiens) (UniProt Q9BZL6).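 Further: reported percent inhibition values are means, part of the GSK PKIS kinase panel screen.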
T4 sequence (whole entry): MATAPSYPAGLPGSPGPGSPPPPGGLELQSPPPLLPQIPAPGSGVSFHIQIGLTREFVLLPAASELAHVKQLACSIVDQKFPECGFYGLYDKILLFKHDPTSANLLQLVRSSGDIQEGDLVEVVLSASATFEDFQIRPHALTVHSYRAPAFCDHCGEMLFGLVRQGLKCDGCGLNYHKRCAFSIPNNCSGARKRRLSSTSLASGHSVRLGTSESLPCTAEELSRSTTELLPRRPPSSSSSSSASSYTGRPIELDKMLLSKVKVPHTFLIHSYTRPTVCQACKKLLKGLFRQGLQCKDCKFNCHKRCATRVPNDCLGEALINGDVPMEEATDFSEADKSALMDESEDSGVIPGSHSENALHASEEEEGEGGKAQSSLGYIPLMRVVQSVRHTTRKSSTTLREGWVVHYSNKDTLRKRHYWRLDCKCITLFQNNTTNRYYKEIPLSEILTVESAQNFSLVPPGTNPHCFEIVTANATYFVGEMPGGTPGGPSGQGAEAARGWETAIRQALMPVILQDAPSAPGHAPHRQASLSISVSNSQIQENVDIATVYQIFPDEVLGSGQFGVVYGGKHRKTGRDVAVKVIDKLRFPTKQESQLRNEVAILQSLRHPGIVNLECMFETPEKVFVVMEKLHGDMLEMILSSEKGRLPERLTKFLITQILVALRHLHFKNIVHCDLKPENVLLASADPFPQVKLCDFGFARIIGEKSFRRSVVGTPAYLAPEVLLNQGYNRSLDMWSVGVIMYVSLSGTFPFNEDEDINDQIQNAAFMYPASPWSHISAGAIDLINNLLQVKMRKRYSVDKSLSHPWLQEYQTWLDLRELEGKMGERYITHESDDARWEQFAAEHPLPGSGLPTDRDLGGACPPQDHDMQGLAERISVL
Particulars: at 0.1 µM.

Sequence of Protein kinase C theta type (Homo sapiens) (Q04759 whole entry, looked up): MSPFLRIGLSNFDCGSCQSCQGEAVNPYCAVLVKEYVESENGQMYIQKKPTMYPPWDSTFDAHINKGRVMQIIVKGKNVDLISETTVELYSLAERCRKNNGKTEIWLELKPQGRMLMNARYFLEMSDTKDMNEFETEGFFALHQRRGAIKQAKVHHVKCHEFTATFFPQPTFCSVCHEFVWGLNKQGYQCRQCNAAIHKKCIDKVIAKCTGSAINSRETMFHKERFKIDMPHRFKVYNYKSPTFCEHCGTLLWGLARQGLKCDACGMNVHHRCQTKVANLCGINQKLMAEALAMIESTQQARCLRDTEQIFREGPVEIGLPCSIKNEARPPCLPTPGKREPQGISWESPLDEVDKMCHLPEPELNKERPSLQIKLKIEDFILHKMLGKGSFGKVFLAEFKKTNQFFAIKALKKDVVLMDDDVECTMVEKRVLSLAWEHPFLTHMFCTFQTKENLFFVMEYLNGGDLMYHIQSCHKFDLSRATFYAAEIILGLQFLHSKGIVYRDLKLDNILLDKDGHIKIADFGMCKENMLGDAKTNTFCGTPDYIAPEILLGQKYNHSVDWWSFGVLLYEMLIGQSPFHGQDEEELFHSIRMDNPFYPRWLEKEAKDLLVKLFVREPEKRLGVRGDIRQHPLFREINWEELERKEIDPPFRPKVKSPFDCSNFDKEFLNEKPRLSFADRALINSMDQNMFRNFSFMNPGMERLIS
Sequence of Protein kinase C beta type (Homo sapiens) (P05771 2-671 limits assumed): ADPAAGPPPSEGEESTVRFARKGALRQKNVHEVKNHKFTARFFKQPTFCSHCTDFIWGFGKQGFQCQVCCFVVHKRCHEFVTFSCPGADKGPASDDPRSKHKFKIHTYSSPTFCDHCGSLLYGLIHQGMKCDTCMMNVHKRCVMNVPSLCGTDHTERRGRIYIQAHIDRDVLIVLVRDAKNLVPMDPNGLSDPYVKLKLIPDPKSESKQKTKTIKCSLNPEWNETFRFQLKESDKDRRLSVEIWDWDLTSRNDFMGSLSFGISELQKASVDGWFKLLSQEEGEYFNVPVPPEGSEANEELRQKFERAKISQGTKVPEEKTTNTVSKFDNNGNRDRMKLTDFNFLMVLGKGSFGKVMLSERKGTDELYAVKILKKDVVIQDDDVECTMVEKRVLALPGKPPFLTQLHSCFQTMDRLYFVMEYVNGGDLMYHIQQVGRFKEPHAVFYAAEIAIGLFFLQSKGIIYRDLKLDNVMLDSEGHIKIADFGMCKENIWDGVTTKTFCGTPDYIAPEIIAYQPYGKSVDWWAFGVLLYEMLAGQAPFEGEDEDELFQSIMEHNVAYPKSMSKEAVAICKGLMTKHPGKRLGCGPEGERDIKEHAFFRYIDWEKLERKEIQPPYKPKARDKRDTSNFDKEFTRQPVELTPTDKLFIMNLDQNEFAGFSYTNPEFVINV
Sequence of Protein kinase C eta type (Homo sapiens) (P24723 whole entry): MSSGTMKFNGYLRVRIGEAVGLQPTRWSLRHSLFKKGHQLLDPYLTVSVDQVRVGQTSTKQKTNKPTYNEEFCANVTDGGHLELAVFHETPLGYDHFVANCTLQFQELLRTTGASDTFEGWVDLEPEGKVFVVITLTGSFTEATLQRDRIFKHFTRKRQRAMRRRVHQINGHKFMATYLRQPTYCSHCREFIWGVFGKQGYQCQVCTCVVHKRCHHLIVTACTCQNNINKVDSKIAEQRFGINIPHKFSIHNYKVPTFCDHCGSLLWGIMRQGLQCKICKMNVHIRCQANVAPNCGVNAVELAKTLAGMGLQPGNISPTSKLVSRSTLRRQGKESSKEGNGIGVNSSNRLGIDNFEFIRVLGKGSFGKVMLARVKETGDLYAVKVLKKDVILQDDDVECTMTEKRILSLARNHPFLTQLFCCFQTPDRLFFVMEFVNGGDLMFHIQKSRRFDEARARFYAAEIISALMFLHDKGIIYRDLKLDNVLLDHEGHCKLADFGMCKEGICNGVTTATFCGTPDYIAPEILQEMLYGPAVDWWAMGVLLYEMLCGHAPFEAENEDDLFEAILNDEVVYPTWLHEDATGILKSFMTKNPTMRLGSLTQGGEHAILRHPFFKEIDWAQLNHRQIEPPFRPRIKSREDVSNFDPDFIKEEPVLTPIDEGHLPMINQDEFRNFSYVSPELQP

In the case of `COc1ccc(Nc2ncc(-c3ccccc3)o2)cc1OC`, the inhibition in test [1] was 2.22%; in test [2] it was 0.2%; in test [3] it was 1.87%; in [4] it was 1.08%; in [5], 4.51%; in test [6] it was -0.02%. In addition, the inhibition in test [7] was 3.24%; in test [8] it was 0.42%; in [9], -1.25%; in test [10], 0.58%; in [11] it was 1.49%; in test [12] it was -0.08%. The inhibition was 0.61% in [13]; -0.85% in test [14]; -0.93% in test [15]; -0.24% in test [16]; 1.4% in test [17]; 0.41% in test [18]. Besides, the inhibition in test [19] stood at 2.5%; in [20] it was 0.6%.

Turning to `Cc1cc(O)cc(C)c1/C=C/c1cncc(C(=O)OC(C)(C)C)c1`, the inhibition in [1] was found to be 1.42%; in [2] it was 1.82%; in [3] it was 3.63%; in test [4], 0.14%; in test [5], 0.77%; in test [6], 0.46%. Also, the inhibition in test [7] is -1.03%; in [8], -1.29%; in test [9] it was 3.71%; in [10] it was 3.91%; in test [11] it was 2.62%; in test [12], 2.97%. The inhibition came to 0.22% in test [13]; 1.48% in test [14]; 1.91% in test [15]; 1.37% in [16]; 1.05% in test [17]; 2.14% in [18]. Besides, the inhibition in [19] is 2.96%; in test [20], 1.79%.

As to `N#Cc1ccc2c(-c3ccnc(NC4CC4)n3)c(-c3ccc(F)cc3)nn2c1`, the inhibition in [1] was 0.01%; in test [2] it was 1.59%; in test [3] it was 0.4%; in [4], 0.15%; in [5], 1.24%; in [6], -1.19%. In addition, the inhibition was -0.72% in test [7]; 2.95% in [8]; 0.36% in test [9]; 1.4% in [10]; 1.83% in [11]; 0.18% in test [12]. Further, the inhibition in [13] amounted to 0.6%; in test [14] it was 1.35%; in [15], 1.42%; in test [16] it was 1.33%; in test [17], 4.8%; in test [18], 5.97%. Further, the inhibition amounted to 40% in test [19] and 5.96% in [20].

Usually inhibition stands for the drop in the measured response relative to a control, in per cent.

These data come from ChEMBL document CHEMBL1961873, “Compounds: GSK PKIS; Assays: Nanosyn kinase panel” (2012).
